Screening results from PubChem.
Vif-APOBEC3F blk – qHTS for Inhibitors of Vif-A3F Interactions: qHTS; Potency, µM (titrated, usually from 46.1 µM), inactives show top-dose activity, negative = active; HeLa A3F-eYFP + Vif (tagged APOBEC3F with the HIV-1 protein that degrades it), YFP fluorescence increase; 0.2% of 390,000 active; note: potency is the fitted concentration of half-maximal effect; % of control where 0% means no effect; nearly all actives have a fitted effect of over 65% in size
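HeLa cells stably expressing Vif plus C-terminally eYFP-tagged A3F were seeded, incubated overnight at 37 deg C, dosed with compound, incubated overnight again at 37 deg C. Yellow fluorescence (Ex 488/Em 500-530) reported blocked Vif-mediated A3F-eYFP degradation.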
Akt phos inh – HTS Assay for Inhibitors of Akt Phophorylation: Primary Screen | Neuro2A IGF-stimulated pAkt S473 HTRF, 20 min; hits give low values | activity change, % for hits at 50 µM | 0.32% of 360,000 active; in the data active = activity change below about -80%; inconclusive = mostly about -51% to -80%; note: % is set by controls: 0 for no effect and ±100 for the full control effect
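Neuro2A cells (4,500/well, DMEM with 0.5% FBS) were treated with compound at a single 50 µM final concentration, stimulated with 6 nM IGF for 20 min at 37 °C, and lysed. Phospho-Akt Ser473 was read by HTRF as 665/615 ratio ×10^4.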
Vif-APOBEC3G blk – qHTS for Inhibitors of Vif-A3G Interactions: qHTS; DNA dC->dU-editing enzyme APOBEC-3G (Homo sapiens), Q9HC16; HeLa A3G-eYFP + Vif (tagged APOBEC3G with the HIV-1 protein that degrades it), YFP fluorescence, overnight; Potency, µM (doses to about 46.1 µM), without a hit: at the top dose activity, negative = active, actives largely listed as inhibitors; 0.076% of 410,000 active; AID 602310, 2012; note: potency is the fitted concentration of half-maximal effect; % is set by controls: 0 for no effect and ±100 for the full control effect; nearly all actives have a fitted effect of over 60% in size
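HeLa cells stably expressing Vif and C-terminally eYFP-tagged A3G, seeded overnight at 37 deg C, then exposed to compound by pintool overnight at 37 deg C. Rise in yellow fluorescence (Ex 488/Em 500-530, Acumen) marks blocked Vif-driven A3G degradation.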
ASM inhibitor – Inhibitors of Secretory Acid Sphingomyelinase (S-ASM): qHTS; Potency, µM (series often up to 57.5 µM), inactives show at the highest dose activity change, negative = inhibition, most hits filed as inhibitors; 0.006% of 340,000 active; Sphingomyelin phosphodiesterase (Homo sapiens), P17405; placental ASM, HMU-PC fluorogenic substrate, 60 min; note: potency is the fitted concentration of half-maximal effect
Target sequence (P17405 47-631 limits assumed): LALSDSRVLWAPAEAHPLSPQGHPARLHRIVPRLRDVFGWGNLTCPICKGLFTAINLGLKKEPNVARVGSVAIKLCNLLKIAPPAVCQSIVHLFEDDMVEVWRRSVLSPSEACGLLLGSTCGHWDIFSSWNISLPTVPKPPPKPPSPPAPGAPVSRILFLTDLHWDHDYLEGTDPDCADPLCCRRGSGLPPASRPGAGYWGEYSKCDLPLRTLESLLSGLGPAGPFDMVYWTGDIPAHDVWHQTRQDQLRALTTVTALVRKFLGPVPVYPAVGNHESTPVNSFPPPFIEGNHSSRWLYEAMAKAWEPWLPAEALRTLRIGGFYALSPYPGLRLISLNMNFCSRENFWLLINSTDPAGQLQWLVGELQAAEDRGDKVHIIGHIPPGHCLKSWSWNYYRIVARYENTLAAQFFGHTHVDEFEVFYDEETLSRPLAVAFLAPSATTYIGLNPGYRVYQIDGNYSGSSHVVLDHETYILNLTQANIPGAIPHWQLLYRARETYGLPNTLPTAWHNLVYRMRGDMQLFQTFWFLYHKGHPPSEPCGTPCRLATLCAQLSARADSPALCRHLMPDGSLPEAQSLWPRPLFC
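Human placenta-derived ASM preincubated with compound 10 min at room temperature, then reacted with 9 uM (final) fluorogenic HMU-PC substrate for 60 min at 37 C. Stop solution raises pH to 10; fluorescence read at Ex 386/Em 447 nm.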
12-LOX inh – Primary qHTS assay for inhibitors of human arachidonate 12S-lipoxygenase (ALOX12): Round 2 | 1.1% of 580,000 active | Polyunsaturated fatty acid lipoxygenase ALOX12 (Homo sapiens), P18054 | purified 12hLO, xylenol orange hydroperoxide absorbance | Potency, µM (titrated, usually from 108 µM), inactives show at the top dose activity change, negative = inhibition, most hits filed as inhibitors; note: potency is the fitted concentration of half-maximal effect; % is set by controls: 0 for no effect and ±100 for the full control effect
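Hydroperoxide product was detected by ferrous iron/xylenol orange as the 573 to 405 nm absorbance ratio. Arachidonic acid at 40 uM (final) was turned over for 30 min at room temperature by 150 nM human 12hLO, pH 7.0 Hepes buffer, after 15 min compound preincubation.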
PTAP TSG101 blk – qHTS Assay for Iinhibitors of HIV-1 Budding by Blocking the Interaction of PTAP/TSG101; 340,000 tested, under 10 active; Tumor susceptibility gene 101 protein (Homo sapiens), Q99816; Potency, µM (doses to about 115 µM), inactives show top-dose activity change, negative = inhibition, hits mostly inhibitors; AID 493005, 2010; Fluorescence polarization, FITC-PTAP peptide / Tsg101 binding; active = well fitted inhibition curve with a large enough effect in the main read-out, with a control signal flat, not every such curve was filed as active; inconclusive = small, poorly fitted or top-dose-only effect, or effect the other way, or a change in a side signal; inactive = no such curve, though single readings can be large or run the other way; note: potency is the fitted concentration of half-maximal effect; % of control where 0% means no effect
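FP read-out: FITC-PTAP peptide, 50 nM final, binding Tsg101 binding domain, 10 uM final; 20 min, r.t.; 10 mM HEPES pH 7.5, 0.15 M NaCl, 0.01% Tween 20, 3 mM EDTA, 0.1 mM TCEP.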
The depositor's hits bear a star; i = inactive; ? = inconclusive; . = no result given; ! = not active in a repeat; [ ] = another dose, or the depositor's remark. Hits are enriched below; roughly 1.4% of the tested compounds scored in any of these assays. Unless noted, calls come from the whole dose curve; as a rule, active = well fitted curve in the direction sought with a large enough effect; inconclusive = small, poorly fitted or top-dose-only effect, or another doubt; inactive = no such curve, though single readings can be large; an effect the other way counts as inactive or inconclusive.

SMILES	Vif-APOBEC3F blk	Akt phos inh	Vif-APOBEC3G blk	ASM inhibitor	12-LOX inh	PTAP TSG101 blk
CCN(CC)c1nc(C)c(C(=S)Nc2cc([N+](=O)[O-])ccc2Cl)s1	11µM*	i	5%	3%	-9%	5%
C[S+](=O)([O-])N1CC2(Cc3ccccc31)CN(C(=O)c1ccccc1Cl)C2	.	.	.	.	-6%	.
CCc1nc2ccccc2n1CCCCOc1ccccc1C	-17%	.	4%	.	40µM*	.
Cc1ccc(S(=O)(=O)/N=C2/NC(=O)/C(=C/c3ccc(Br)o3)S2)cc1	4%	i	-5%	44%	1µM*	-9%
N#Cc1c(SCc2c(Cl)cccc2Cl)nc(N)[nH]c1=S	1%	i	3%	-11%	32µM*	-3%
C=CCOc1c(Cl)cc(CNCCC)cc1Cl	-10%	-91%*	-2%	0%	-7%	-2%
C=CCNC(=S)NN=C1CCCCCCC1	?	i	-5%	-1%	14µM*	-9%
O=C(Cc1ccc(Cl)cc1)Nc1cccc(S(=O)(=O)Nc2ccccc2F)c1	4%	i	0%	-9%	-7%	-2%
COc1ccc(OC)c(S(=O)(=O)Nc2ccc(-c3ccc(N4CCC(C)CC4)nn3)cc2)c1	.	.	.	.	8.9µM*	.
CN(Cc1ccc(F)cc1F)C(=O)c1cc(Br)ccc1O	.	.	.	.	10µM*	.
COc1ccc(CNc2ccc([N+](=O)[O-])cn2)cc1	2%	i	-5%	-2%	0%	0%
Cc1noc(C)c1-c1cc2cc(CN(C)C)oc2c(Nc2cccnc2)n1	.	.	.	.	17%[176 µM]	.
COc1ccc(C2=Nc3ccccc3N(C(=O)c3ccc4c(c3)OCO4)C2C(=O)NCc2ccccc2)cc1 (stereo not drawn)	.	i	.	.	-23%	.
COc1cc(/C=N/OCc2cccc3ccccc23)ccc1OCc1ccc(Cl)cc1	.	.	.	.	-52%	.
Cc1ccc(-c2cc(C(=O)Nc3nnc(C4CC4)s3)c3ccccc3n2)o1	.	.	.	.	7.9µM*	.
O=C(N/N=C/c1c(O)n(-c2ccc(Cl)cn2)c(=O)c2ccccc12)c1ccncc1	22µM*	i	-19%	.	15%	?
CCc1ccc(OCCCCCn2ccnc2)cc1	-1%	i	5%	-1%	1.3µM*	0%
C/C(=N/NC(=S)Nc1cccc(C)c1)c1cccc([N+](=O)[O-])c1	?	i	0%	-10%	40µM*	-3%
Cc1ccsc1CNC(=O)Cc1ccc(F)cc1	.	.	.	.	-4%	.
Cc1cc(COc2ccc(C(=O)c3ccc(F)cc3)cc2)on1	.	.	.	.	-25%	.
COc1ccc(C(=O)NC(=S)Nc2ccc(S(=O)(=O)Nc3cc(C)on3)cc2)cc1OC	4%	i	0%	-4%	?	0%
Nc1nc(=S)c2ncn([C@@H]3O[C@H](CO)[C@@H](O)[C@H]3O)c2[nH]1	6%	i	0%	1%	?	3%
COc1ccc(C(=O)c2sc3nc(-c4ccccc4)ccc3c2N)cc1OC	-16%	i	?	-11%	1%	-6%
CCCn1c(Cn2ccnc2C)nc2cc(NC(=O)c3ccccc3)ccc21	.	.	.	.	22%	.
COC(=O)C1=C(C)N=C2SC(C#N)=C(N)N2C1c1ccc(OC)cc1 (stereo not drawn)	.	i	-24%	5%	0%	1%
SMILES	Vif-APOBEC3F blk	Akt phos inh	Vif-APOBEC3G blk	ASM inhibitor	12-LOX inh	PTAP TSG101 blk
Cc1ccc(S(=O)(=O)CC(O)CN2CCCC2=O)cc1 (stereo not drawn)	-8%	-117%*	-1%	3%	-1%	-1%
O=C(NCC1CCCO1)c1nn2c(C(F)(F)F)cc(-c3cc(Br)cs3)nc2c1Br (stereo not drawn)	10µM*	i	-9%	6%	0%	9%
Cn1cccc1CN1CCC[C@]2(N[C@H](c3ccccc3)[C@@H]3C(=O)N(Cc4ccccc4)C(=O)[C@@H]32)C1=O	2%	i	1%	.	10µM*	.
Cc1ccccc1C(=O)N1CC2(Cc3ccccc3N([S+](C)(=O)[O-])C2)C1	.	.	.	.	45µM*	.
c1cc(-c2noc([C@@H]3Cc4nc[nH]c4CN3CC3CCCCC3)n2)ccn1	.	.	.	.	107%[176 µM]	.
Cc1ccc(S(=O)(=O)N2CCN(C(=O)c3cc4cc(C)ccc4nc3C)CC2)cc1	.	.	.	.	40µM*	.
CC(=O)C1=C(C)N(CC(C)C)C(=S)NC1c1ccc(Br)cc1 (stereo not drawn)	.	.	.	.	40µM*	.
CCOC(=O)/C=C1/N(C)c2ccccc2C1(C)C	-2%	i	2%	0%	17%	-2%
COc1ccc(CNc2ncc(-c3ccccc3)n2C)c2ccccc12	-6%	i	?	-2%	10µM*	-4%
CC(C)OCCSc1nnc(-c2nn(Cc3ccccc3)c(=O)c3ccccc23)o1	.	.	.	.	6%	.
Cc1ccc(NC(=S)NCC2(C)CC(NC(=S)Nc3ccc(C)cc3C)CC(C)(C)C2)c(C)c1 (stereo not drawn)	.	.	.	.	7.1µM*	.
O=C(COc1ccc(Cl)cc1Cl)NNC(=S)NCc1ccco1	-14%	i	-1%	-4%	45µM*	-7%
Cc1ccc(F)cc1NC(=O)c1cc(-c2ccc[nH]2)n[nH]1	.	.	.	.	16µM*	.
CCN(CC)c1ccc(C=Nc2ccc(Nc3ccccc3)cc2)cc1	.	.	.	.	20µM*	.
COc1ccc(/C=N/n2c(-c3ccccc3)n[nH]c2=S)cc1	-1%	i	1%	-1%	?	-3%
CCc1cccc(CC)c1NC(=O)COC(=O)c1cc(OC)c(OC)cc1OC	.	.	.	.	26%	.
Nc1ncnc(Nc2ccccc2Cl)c1[N+](=O)[O-]	.	.	.	.	13%	.
COc1ccc(NC(=O)CCCCn2c(=O)[nH]c3ccccc3c2=O)cc1	-1%	i	0%	-4%	0%	-6%
COC(=O)CNC(=O)N1Cc2c(C)nn(-c3ccccc3)c2-n2cccc2C1c1cccc(C)c1 (stereo not drawn)	.	.	.	.	-29%	.
COCCCNC(=O)CCc1ncc(-c2ccccc2F)o1	.	.	.	.	8%	.
O=C(CCNC(=O)c1ccc(Cl)cc1)Nc1ccc(Cl)cc1F	5%	i	-5%	1%	-7%	-1%
Fc1ccc(-n2nnc(-c3cccnc3Cl)n2)cc1	2%	i	-3%	4%	1%	.
COC(=O)c1ccc(Nc2cc(C)nc(-c3ccccc3O)n2)cc1	-6%	-86%*	1%	2%	?	-3%
